According to the supplement of paper PMC10849652:
Targets with a hit are over-represented here; the source holds about 8,800 in all. About 0.5% of all pairs of compound and target were hits.

Columns and labels:
Experiment in all cases: log2 fold change, soluble protein after heating vs DMSO (PISA); higher = thermal stabilisation; K562 lysate, 10 uM; active = over 0.2 and 3.5 SD of the protein, either way, in both replicates (recomputed)
erlotinib = compound: C#Cc1cccc(Nc2ncnc3cc(OCCOC)c(OCCOC)cc23)c1 [erlotinib]
Summary of the method: (§1)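 Dounce homogenisation of K562 pellets in PBS pH 7.4 with 1 mM MgCl2 produced a crude extract, used at 1 mg/mL protein. Exposure to 10 μM compound lasted 30 min, and aliquots were then heated for 3 min across 48°C-58°C, pooled and brought to 0.5% NP-40 at 4°C. The supernatant after 21,000xg for 90 min was quantified by TMTpro 16plex LC-MS/MS with channel sums equalised. Duplicate values are given as log-two fold change in thermal stability relative to solvent controls.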

[1] = compound: C/C(=N\NC(=O)C1=CC(=CC=C1)S(=O)(=O)N2CCOCC2)/C3=C(C=CC(=C3)Cl)O
Summary of the method: as §1

[2] = compound: C1=CC(=CC=C1C2=NC3=C(N2)C=C(C=C3)C(=O)N)OC4=CC=C(C=C4)Cl
Summary of the method: as §1

[3] = compound: C1=CC2=C(C=CC(=C2)/C=C\3/C(=O)NC(=NCC4=CC=CS4)S3)N=C1
Summary of the method: as §1

[4] = compound: C1=CC2=NC=CN=C2C=C1/C=C/3\C(=O)NC(=O)S3
Summary of the method: as §1

[5] = compound: C1=CC=C(C=C1)C2=NC(=C(N2)C3=CC=NC=C3)C4=CC(=C(C=C4)Cl)O
Summary of the method: as §1

[6] = compound: C1=CC=C2C(=C1)C3=NNC4=CC=CC(=C43)C2=O
Summary of the method: as §1

[7] = compound: C1CCN(C1)C(=O)NC2=CC=CC(=C2)NC3=NC=C(C(=N3)NCCC4=CN=CN4)Br
Summary of the method: as §1

[8] = compound: C1CN(CCC1(CC2=CC=C(C=C2)Cl)N)C3=NC=NC4=C3C=CN4
Summary of the method: as §1

IRAK-1-4 Inhibitor I = compound: C1COCCN1CCN2C3=CC=CC=C3N=C2NC(=O)C4=CC(=CC=C4)[N+](=O)[O-] [IRAK-1-4 Inhibitor I]
Summary of the method: as §1

ibrutinib = compound: C=CC(=O)N1CCC[C@@H](n2nc(-c3ccc(Oc4ccccc4)cc3)c3c(N)ncnc32)C1 [ibrutinib]
Summary of the method: as §1

[9] = compound: CC(=O)c1cnc2ccc(-c3cc(Cl)c(O)c(Cl)c3)nc2c1N[C@H]1CC[C@H](CN(C)C)CC1
Summary of the method: as §1

ralimetinib = compound: CC(C)(C)Cn1c(N)nc2ccc(-c3[nH]c(C(C)(C)C)nc3-c3ccc(F)cc3)nc21 [ralimetinib]
Summary of the method: as §1

[10] = compound: CC(C)(O)CC(=O)NCCn1ccc2ncnc(Nc3ccc(Oc4cccc(C(F)(F)F)c4)c(Cl)c3)c21
Summary of the method: as §1

[11] = compound: CC(C)C1=C2N=C(C=C(N2N=C1)NCC3=CC=CC=C3)NCCCCCCN
Summary of the method: as §1

[12] = compound: CC1=C(C(CC(=O)N1)C2=CC=C(C=C2)C(F)(F)F)C(=O)NC3=C(C=C4C(=C3)C=NN4)F
Summary of the method: as §1

[13] = compound: CC1=C(C2=C(C=C1)C(=O)C3=CC=CC=C3N2CCCN)C
Summary of the method: as §1

[14] = compound: CC1=C(C=C(C=C1)NC(=O)C2=CC(=CC=C2)C(C)(C)C#N)NC3=CC4=C(C=C3)N=CN(C4=O)C
Summary of the method: as §1

[15] = compound: CC1=C(C=C(C=C1)NC(=O)C2=CC(=CC=C2)N(C)C)NC(=O)C3=CC=C(C=C3)O
Summary of the method: as §1

[16] = compound: CC1=CC=C(C=C1)SC2=C3C=C(SC3=CN=C2)C(=O)N
Summary of the method: as §1

Measured: log2 fold change

HSPA8 (UniProt P11142)
inactive: erlotinib -0.022 | [1] 0.003 | [2] 0.008 | [3] 0.002 | [4] -0.028 | [5] -0.004 | [6] 0.038 | [7] 0.016 | [8] -0.009 | IRAK-1-4 Inhibitor I -0.008 | ibrutinib -0.02 | [9] -0.002 | ralimetinib -0.015 | [10] -0.003 | [11] 0.001 | [12] -0.022 | [13] 0.005 | [14] -0.013 | [15] -0.002 | [16] 0.009

HECTD4 (UniProt J3KPF0)
inactive: erlotinib 0.076 | [1] -0.002 | [2] 0.035 | [3] -0.125 | [4] -0.02 | [5] 0.024 | [6] -0.055 | [7] -0.027 | [8] 0.01 | IRAK-1-4 Inhibitor I -0.009 | ibrutinib 0.017 | [9] -0.024 | ralimetinib 0.001 | [10] 0.007 | [11] -0.032 | [12] -0.028 | [13] -0.036 | [14] 0.032 | [15] 0.021 | [16] 0.009

INTS14 (UniProt Q96SY0)
Sequence of UniProt Q96SY0 (Q96SY0 whole entry, looked up): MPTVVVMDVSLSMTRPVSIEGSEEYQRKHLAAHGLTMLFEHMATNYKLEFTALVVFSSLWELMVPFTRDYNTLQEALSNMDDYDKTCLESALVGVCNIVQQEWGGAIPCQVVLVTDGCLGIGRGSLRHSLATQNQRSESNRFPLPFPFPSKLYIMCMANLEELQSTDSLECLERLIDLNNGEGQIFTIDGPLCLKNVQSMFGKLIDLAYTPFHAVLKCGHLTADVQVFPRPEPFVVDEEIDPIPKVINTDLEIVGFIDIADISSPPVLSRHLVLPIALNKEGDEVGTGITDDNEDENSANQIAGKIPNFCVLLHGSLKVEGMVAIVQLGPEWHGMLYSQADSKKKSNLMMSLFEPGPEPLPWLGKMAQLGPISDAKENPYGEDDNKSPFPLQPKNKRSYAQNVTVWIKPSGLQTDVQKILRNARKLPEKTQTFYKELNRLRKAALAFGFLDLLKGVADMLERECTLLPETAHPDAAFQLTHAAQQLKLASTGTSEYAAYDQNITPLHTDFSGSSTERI
inactive: erlotinib 0.007 | [1] -0.13 | [2] 0.025 | [3] 0.008 | [4] -0.012 | [5] -0.001 | [6] 0.018 | [7] -0.01 | [8] 0 | IRAK-1-4 Inhibitor I 0.006 | ibrutinib -0.006 | [9] -0.008 | ralimetinib 0.023 | [10] -0.012 | [11] -0.048 | [12] -0.003 | [13] -0.029 | [14] -0.004 | [15] 0.006 | [16] -0.01

HSPA8 (UniProt E9PK54)
inactive: erlotinib 0.045 | [1] -0.222 | [2] -0.045 | [3] -0.099 | [4] 0.014 | [5] -0.044 | [6] 0 | [7] -0.043 | [8] -0.008 | IRAK-1-4 Inhibitor I -0.141 | ibrutinib 0.065 | [9] -0.086 | ralimetinib -0.013 | [10] -0.132 | [11] 0.004 | [12] -0.019 | [13] 0.008 | [14] -0.076 | [15] -0.019 | [16] 0.014

ILKAP (UniProt Q9H0C8)
Sequence of UniProt Q9H0C8 (Q9H0C8 whole entry, looked up): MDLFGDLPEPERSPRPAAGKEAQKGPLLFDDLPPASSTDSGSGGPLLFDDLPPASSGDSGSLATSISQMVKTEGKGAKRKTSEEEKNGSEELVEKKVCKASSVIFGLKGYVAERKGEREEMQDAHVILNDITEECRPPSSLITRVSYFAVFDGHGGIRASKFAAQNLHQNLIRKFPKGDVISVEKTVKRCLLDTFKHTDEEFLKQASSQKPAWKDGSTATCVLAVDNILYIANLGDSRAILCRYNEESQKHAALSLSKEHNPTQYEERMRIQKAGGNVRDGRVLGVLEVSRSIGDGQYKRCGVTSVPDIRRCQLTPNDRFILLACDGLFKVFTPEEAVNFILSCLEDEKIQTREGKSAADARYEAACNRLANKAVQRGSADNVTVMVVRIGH
inactive: erlotinib -0.042 | [1] -0.01 | [2] -0.007 | [3] 0.027 | [4] -0.021 | [5] -0.005 | [6] 0.015 | [7] -0.022 | [8] -0.043 | IRAK-1-4 Inhibitor I 0.004 | ibrutinib -0.018 | [9] 0 | ralimetinib -0.007 | [10] 0.031 | [11] -0.032 | [12] 0.007 | [13] 0.037 | [14] -0.016 | [15] 0 | [16] -0.002

KARS1 (UniProt Q15046)
Sequence of UniProt Q15046 (Q15046 whole entry, looked up): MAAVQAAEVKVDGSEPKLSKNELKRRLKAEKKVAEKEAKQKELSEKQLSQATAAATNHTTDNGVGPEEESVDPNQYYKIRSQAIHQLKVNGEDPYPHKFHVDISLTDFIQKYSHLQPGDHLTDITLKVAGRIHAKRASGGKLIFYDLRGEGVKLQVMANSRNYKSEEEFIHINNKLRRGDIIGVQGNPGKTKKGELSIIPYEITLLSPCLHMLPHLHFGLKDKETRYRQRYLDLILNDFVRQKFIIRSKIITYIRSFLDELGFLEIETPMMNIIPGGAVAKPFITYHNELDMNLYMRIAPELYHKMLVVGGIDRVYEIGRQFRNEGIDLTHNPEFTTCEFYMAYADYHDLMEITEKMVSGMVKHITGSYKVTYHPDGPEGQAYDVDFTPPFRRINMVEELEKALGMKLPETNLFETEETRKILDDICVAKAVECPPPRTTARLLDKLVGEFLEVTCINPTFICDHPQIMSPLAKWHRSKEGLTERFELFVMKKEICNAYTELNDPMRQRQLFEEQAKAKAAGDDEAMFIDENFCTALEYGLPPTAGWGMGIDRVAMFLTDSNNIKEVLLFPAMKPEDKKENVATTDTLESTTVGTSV
inactive: erlotinib -0.015 | [1] 0.002 | [2] -0.04 | [3] -0.016 | [4] -0.005 | [5] 0.004 | [6] -0.021 | [7] -0.006 | [8] -0.021 | IRAK-1-4 Inhibitor I -0.017 | ibrutinib 0.009 | [9] 0.012 | ralimetinib 0.016 | [10] 0.018 | [11] 0.001 | [12] -0.011 | [13] 0.024 | [14] -0.014 | [15] 0.015 | [16] 0.029

GTF3C3 (UniProt Q9Y5Q9)
inactive: erlotinib 0.016 | [1] 0.013 | [2] -0.013 | [3] 0.025 | [4] 0 | [5] -0.005 | [6] -0.065 | [7] 0 | [8] 0.031 | IRAK-1-4 Inhibitor I -0.001 | ibrutinib 0.033 | [9] -0.001 | ralimetinib 0.027 | [10] -0.005 | [11] 0.02 | [12] -0.003 | [13] -0.112 | [14] 0.014 | [15] 0.047 | [16] -0.007

IPP (UniProt Q9Y573)
inactive: erlotinib -0.04 | [1] -0.192 | [2] -0.017 | [3] -0.181 | [5] 0.025 | [6] -0.105 | [7] 0.179 | [8] 0.041 | IRAK-1-4 Inhibitor I -0.035 | [9] 0.042 | ralimetinib 0.14 | [10] -0.056 | [11] -0.073 | [13] -0.006 | [15] 0.088 | [16] -0.044

ITPRIP (UniProt Q8IWB1)
inactive: erlotinib 0.218 | [2] -0.16 | [11] 0.023 | [13] 0.041

GPLD1 (UniProt P80108)
inactive: [13] -0.058 | [14] -0.187

KIAA0930 isoform 2 (UniProt Q6ICG6)
inactive: [1] -0.004 | [3] -0.067 | [4] -0.229 | [5] -0.258 | [6] 0.203 | [7] 0.099 | [8] -0.01 | IRAK-1-4 Inhibitor I -0.063 | ibrutinib -0.16 | [9] -0.032 | ralimetinib 0.091 | [10] -0.085 | [12] -0.014 | [13] -0.119 | [14] 0.042 | [15] -0.289 | [16] -0.017

ISL2 (UniProt Q96A47)
Sequence of UniProt Q96A47 (Q96A47 whole entry, looked up): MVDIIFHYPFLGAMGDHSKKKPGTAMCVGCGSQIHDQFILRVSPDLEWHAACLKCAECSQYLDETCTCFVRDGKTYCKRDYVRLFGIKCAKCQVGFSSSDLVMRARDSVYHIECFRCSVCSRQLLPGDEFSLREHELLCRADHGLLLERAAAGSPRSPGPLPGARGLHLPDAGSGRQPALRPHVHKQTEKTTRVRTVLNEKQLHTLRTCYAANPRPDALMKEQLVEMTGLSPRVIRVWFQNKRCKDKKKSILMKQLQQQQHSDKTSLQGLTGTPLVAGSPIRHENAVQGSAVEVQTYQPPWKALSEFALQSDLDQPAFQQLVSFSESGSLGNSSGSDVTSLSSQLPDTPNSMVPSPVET
inactive: erlotinib -0.149 | [2] 0.003 | [4] 0.032 | [5] -0.014 | IRAK-1-4 Inhibitor I 0.016 | ibrutinib 0.05 | ralimetinib 0.056 | [10] -0.089 | [11] 0.019 | [13] -0.003 | [14] -0.075 | [15] 0.01

HSPA8 (UniProt E9PN89)
inactive: erlotinib 0.02 | [2] -0.004 | [4] -0.095 | [5] 0.082 | [7] -0.045 | [8] -0.043 | IRAK-1-4 Inhibitor I -0.055 | ibrutinib 0.081 | [9] -0.051 | ralimetinib 0.034 | [10] -0.215 | [11] 0.007 | [12] -0.036 | [13] 0.017 | [14] 0.093 | [15] 0.231 | [16] -0.083

HECW2 (UniProt Q9P2P5)
inactive: erlotinib -0.012 | [1] 0.009 | [2] -0.093 | [3] 0.013 | [5] -0.075 | [6] 0.023 | [7] 0.029 | [8] -0.118 | IRAK-1-4 Inhibitor I 0.082 | ralimetinib 0.106 | [10] -0.148 | [11] -0.036 | [12] 0.019 | [13] -0.091 | [14] 0.116 | [15] 0.073

HNRNPL, A0A3B3ITJ4
inactive: [4] -0.086 | ibrutinib 0.033 | [9] 0.033 | [16] -0.104

GNB4 (UniProt Q9HAV0)
Sequence of UniProt Q9HAV0 (Q9HAV0 whole entry, looked up): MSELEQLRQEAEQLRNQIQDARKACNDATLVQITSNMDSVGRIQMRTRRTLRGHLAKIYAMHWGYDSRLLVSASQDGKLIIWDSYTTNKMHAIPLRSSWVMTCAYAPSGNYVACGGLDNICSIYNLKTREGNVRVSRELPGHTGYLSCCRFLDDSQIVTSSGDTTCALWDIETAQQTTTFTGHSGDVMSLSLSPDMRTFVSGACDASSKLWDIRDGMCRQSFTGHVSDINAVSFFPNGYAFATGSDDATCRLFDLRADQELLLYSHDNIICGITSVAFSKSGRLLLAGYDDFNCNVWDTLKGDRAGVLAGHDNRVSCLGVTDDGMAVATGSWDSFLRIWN
inactive: erlotinib -0.017 | [2] 0.067 | [4] -0.049 | [5] -0.057 | [7] -0.035 | [8] -0.005 | IRAK-1-4 Inhibitor I -0.024 | ibrutinib -0.104 | [9] -0.071 | ralimetinib 0.009 | [10] -0.026 | [11] 0 | [12] -0.05 | [13] -0.036 | [14] 0.073 | [15] 0.084 | [16] 0.202

IMPDH2 (UniProt H0Y4R1)
inactive: [1] -0.014 | [3] 0.023 | [4] -0.118 | [5] -0.155 | [6] -0.029 | [7] 0.099 | [8] 0.076 | IRAK-1-4 Inhibitor I 0.037 | ibrutinib -0.025 | [9] -0.047 | ralimetinib -0.069 | [10] -0.112 | [12] -0.019 | [13] 0.032 | [14] -0.04 | [15] 0.062 | [16] 0.032

JAK3 (UniProt P52333)
inactive: [1] 0.037 | [3] -0.075 | [4] -0.041 | [6] 0.23 | ibrutinib 0.076 | [9] 0.056 | [14] -0.016 | [16] 0.078

ITPR2 (UniProt Q14571)
Sequence of UniProt Q14571 (Q14571 whole entry, looked up): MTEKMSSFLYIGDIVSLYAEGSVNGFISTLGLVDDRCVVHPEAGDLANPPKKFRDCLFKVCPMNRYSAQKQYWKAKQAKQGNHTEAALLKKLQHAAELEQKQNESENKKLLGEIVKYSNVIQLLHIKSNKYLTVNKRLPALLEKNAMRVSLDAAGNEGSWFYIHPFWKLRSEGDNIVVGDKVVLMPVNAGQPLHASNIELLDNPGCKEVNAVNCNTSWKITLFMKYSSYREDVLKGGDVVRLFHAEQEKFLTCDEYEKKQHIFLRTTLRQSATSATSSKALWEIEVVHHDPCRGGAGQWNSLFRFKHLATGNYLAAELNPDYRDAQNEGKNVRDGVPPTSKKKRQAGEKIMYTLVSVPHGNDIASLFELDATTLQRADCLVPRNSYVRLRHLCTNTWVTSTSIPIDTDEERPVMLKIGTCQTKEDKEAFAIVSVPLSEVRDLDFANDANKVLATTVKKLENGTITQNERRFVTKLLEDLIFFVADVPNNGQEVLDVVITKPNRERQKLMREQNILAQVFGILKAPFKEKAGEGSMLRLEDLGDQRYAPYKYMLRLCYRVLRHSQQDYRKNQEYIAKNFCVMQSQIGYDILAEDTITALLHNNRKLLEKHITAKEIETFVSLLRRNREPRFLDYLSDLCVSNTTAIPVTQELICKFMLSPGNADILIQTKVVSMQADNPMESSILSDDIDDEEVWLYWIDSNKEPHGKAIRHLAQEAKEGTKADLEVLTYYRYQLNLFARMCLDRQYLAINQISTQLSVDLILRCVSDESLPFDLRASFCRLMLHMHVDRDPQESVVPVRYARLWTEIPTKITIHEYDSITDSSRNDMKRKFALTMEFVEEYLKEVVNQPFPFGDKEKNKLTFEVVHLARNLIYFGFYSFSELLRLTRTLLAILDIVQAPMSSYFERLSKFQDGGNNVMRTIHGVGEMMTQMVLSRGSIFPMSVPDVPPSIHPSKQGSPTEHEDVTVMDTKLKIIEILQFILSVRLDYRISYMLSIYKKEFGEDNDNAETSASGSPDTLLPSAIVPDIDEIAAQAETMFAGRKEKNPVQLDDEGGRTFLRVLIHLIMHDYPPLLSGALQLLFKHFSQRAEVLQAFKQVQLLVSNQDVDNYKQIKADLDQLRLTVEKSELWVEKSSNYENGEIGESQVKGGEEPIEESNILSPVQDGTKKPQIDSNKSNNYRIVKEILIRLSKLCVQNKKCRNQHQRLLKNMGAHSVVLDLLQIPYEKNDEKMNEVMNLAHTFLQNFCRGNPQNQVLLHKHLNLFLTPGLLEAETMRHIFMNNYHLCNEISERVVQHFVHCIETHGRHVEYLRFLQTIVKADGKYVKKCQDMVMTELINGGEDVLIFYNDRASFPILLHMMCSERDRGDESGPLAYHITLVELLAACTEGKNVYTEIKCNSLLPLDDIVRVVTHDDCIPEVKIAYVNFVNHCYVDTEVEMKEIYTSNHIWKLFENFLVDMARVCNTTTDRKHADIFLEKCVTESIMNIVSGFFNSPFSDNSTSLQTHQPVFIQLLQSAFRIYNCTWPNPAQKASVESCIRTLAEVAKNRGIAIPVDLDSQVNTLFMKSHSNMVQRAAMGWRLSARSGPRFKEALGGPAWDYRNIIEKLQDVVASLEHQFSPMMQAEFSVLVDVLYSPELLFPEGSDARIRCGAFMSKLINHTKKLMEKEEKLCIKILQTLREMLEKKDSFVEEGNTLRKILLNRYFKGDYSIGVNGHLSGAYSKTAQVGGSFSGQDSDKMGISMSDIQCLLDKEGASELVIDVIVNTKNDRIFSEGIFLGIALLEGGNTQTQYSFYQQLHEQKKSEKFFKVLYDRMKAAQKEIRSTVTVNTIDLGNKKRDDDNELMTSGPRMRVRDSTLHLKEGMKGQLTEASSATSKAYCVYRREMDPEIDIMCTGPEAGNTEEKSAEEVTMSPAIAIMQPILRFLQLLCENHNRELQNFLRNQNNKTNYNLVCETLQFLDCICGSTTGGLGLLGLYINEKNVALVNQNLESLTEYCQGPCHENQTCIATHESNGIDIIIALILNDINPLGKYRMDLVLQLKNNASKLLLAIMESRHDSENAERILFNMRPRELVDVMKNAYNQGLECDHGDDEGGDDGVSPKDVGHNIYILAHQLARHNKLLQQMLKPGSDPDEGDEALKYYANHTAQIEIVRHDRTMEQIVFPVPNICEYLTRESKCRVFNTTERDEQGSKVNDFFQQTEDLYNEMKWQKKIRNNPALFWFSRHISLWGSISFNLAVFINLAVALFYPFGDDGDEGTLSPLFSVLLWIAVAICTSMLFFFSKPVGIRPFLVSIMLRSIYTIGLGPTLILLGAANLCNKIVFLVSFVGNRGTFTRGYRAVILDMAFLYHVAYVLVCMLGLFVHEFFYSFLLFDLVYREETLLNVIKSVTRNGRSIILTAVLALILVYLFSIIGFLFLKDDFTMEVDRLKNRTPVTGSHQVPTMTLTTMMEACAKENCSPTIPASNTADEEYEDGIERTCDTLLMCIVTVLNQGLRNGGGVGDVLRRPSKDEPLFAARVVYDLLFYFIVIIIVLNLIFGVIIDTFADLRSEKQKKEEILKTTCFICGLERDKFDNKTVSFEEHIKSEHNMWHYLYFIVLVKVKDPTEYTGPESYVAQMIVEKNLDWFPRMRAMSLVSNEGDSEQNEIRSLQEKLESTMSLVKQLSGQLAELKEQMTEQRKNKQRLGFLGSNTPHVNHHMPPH
inactive: erlotinib 0.058 | [2] 0.163 | [5] -0.051 | IRAK-1-4 Inhibitor I 0.021 | [9] -0.04 | ralimetinib 0.069 | [10] -0.233 | [11] 0.063 | [12] -0.137 | [13] -0.072 | [15] -0.031 | [16] -0.322

GYPA (UniProt P02724)
Sequence of UniProt P02724 (P02724 whole entry, looked up): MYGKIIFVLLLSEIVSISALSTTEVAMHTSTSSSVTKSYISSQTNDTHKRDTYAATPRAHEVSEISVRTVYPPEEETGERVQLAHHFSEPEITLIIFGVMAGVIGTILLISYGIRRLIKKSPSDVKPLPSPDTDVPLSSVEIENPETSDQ
inactive: erlotinib -0.109 | [1] -0.107 | [2] 0.13 | [3] 0.061 | [4] 0.059 | [5] 0.023 | [6] 0.048 | [7] -0.004 | [8] 0.043 | IRAK-1-4 Inhibitor I 0.017 | ibrutinib 0.318 | [9] 0.102 | ralimetinib -0.052 | [10] 0.054 | [11] -0.095 | [13] -0.085 | [14] 0.018 | [15] -0.037 | [16] -0.034

HNRNPUL1 (UniProt M0R247)
inactive: erlotinib -0.046 | [2] 0.079 | [4] -0.049 | ibrutinib -0.045 | [11] 0.016
